Data: paper PMC5540273 (PLoS ONE, 2017)

Columns and labels:
Settings in all cases: concentration: 1 μM, replicates: in singlicate; n = 1
ACVR2B = system: ACVR2B
ACVRL1 = system: ACVRL1
ADCK3 = system: T1, ADCK3
T1 construct: gene CABC1

ADCK4 = system: ADCK4
AKT1 = system: AKT1
AKT2 = system: AKT2
AKT3 = system: AKT3
ALK = system: ALK
AMPK-alpha1 = system: T2, AMPK-alpha1
T2 construct: gene PRKAA1

AMPK-alpha2 = system: T3, AMPK-alpha2
T3 construct: gene PRKAA2
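Further: KINOMEscan kinase panel screen.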

SMILES	%Inh (ACVR2B) [%]	%Inh (ACVRL1) [%]	%Inh (ADCK3) [%]	%Inh (ADCK4) [%]	%Inh (AKT1) [%]	%Inh (AKT2) [%]	%Inh (AKT3) [%]	%Inh (ALK) [%]	%Inh (AMPK-alpha1) [%]	%Inh (AMPK-alpha2) [%]
Cc1ccc(C(=O)Nc2ccc(Nc3ccnc4cc(-c5ccccn5)ccc34)cc2O)cc1.Cl [GW440146]	25	0	0	0	0	19	0	27	4	15
COc1cc2ncnc(Nc3ccc4nc(-c5ccccc5)[nH]c4c3)c2cc1OC.Cl [GW282450]	0	0	10	16	0	0	0	0	0	0
Cc1c(Cn2ccn3c(=O)cc(N4CCOCC4)nc23)cccc1C(F)(F)F [GSK2289044]	0	0	32	0	0	19	86	5	23	17
Cn1ccc2ncnc(Oc3ccc(NC(=O)Nc4ccccc4)cc3)c21	0	0	12	5	13	0	0	0	0	2
Cc1ccccc1-n1cnc2c(N)ncnc21 [SKF-97510]	0	0	8	0	8	0	0	0	0	0
Cc1cccc(-c2nc(Nc3cccc(C(N)=O)c3)c3ccccc3n2)n1 [GW876019]	19	0	20	26	9	0	0	22	31	0
Cn1cncc1-c1ccc2ncnc(Nc3ccc(OCc4ccccc4)cc3)c2c1 [GW320571]	16	23	27	15	0	20	10	21	35	20
O=C(Nc1ccc2c(c1)OCO2)NC1CCN(c2ccnc(Nc3ccc(F)cc3)n2)C1 (stereo not drawn) [GSK1379724]	0	0	6	36	0	0	0	29	10	0
CN1C(=O)C(Nc2ccc(Cl)c(C(=O)O)c2)=C(c2ccc(Cl)cc2)C1=O [SB-404290]	0	0	0	10	0	0	1	0	6	0
CCn1c(-c2ccccn2)nc2cnccc21 [SB-736398]	0	0	56	6	0	19	0	34	5	10
COc1cccc(-c2cc(-c3c[nH]nc3-c3ccccn3)ccn2)c1 [GW680338]	18	0	25	26	0	0	0	34	7	0
O=C(Nc1n[nH]c2nc(-c3nccs3)c(Br)cc12)C1CC1 [SB-742251]	11	0	15	19	0	1	0	26	10	8
COC(=O)c1c(-c2ccccc2)c2cc(C(=O)O)ccc2c(=O)n1Cc1ccccc1	0	20	0	0	0	0	1	0	0	7
COc1cc(Nc2nccc(N3CCC(NC(=O)Nc4cc(C)ccc4C)C3)n2)cc(OC)c1OC (stereo not drawn) [GSK1379762]	0	0	30	49	0	0	0	45	0	22
O=S(=O)(c1ccc(-c2ccnc3[nH]ccc23)cc1)N1CCCC1 [GSK846226]	0	0	7	21	0	0	0	10	0	0
Cc1cccc(-c2nc(C)cc(Nc3ccncc3)n2)n1 [GSK257997]	7	0	18	24	0	3	0	20	3	12
C[C@@H]1CCCCN1c1cc(-c2ccc3c(N)n[nH]c3c2)nc(N)n1 [GSK2258759]	0	0	14	20	0	0	0	0	0	0
Cc1cc(N2Cc3ccccc3C2)nc(Nc2ccc(S(=O)(=O)N3CCOCC3)cc2)n1.Cl [GSK1669917]	0	0	7	8	96.3	0	0	5	0	16
